Laboratory results taken from PubChem BioAssay (EPA / NIEHS).
Where “and” joins values, the source holds several entries; their conditions need not be identical. Identical values can stand only once. Some structures have more than one record in an assay (separate samples or runs), and their calls can disagree. Calls of active or inactive are those of the source. The calls were made as follows: active = hit-call score of the fitted dose curve at least 0.9, where 1 is the maximum; inactive = score below 0.9.

Experiment: BSK_3C_Proliferation: Cell Proliferation Assessment in the BioMAP Diversity Plus: 3C Assay (AID 2283006);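 as to AC50: potency may reflect either rise or fall in cell number versus DMSO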
Settings: primary human endothelial cells (HUVEC)
Experimental: BSK_3C is a cell-based, multiplexed-readout assay that uses umbilical vein endothelium, a human vascular primary cell, with measurements taken at 24 hours after chemical dosing in a 96-well plate.BSK_3C_Proliferation is an assay component measured in the BSK_3C assay. It measures 0.1% sulforhodamine related to cell proliferation using Sulforhodamine staining technology.Data from the assay component BSK_3C_Proliferation was analyzed into 1 assay endpoint. This assay endpoint, BSK_3C_Proliferation, was analyzed with bidirectional fitting relative to DMSO as the negative control and baseline of activity. Using a type of viability reporter, measures of total protein for gain or loss-of-signal activity can be used to understand the viability at the cellular-level. Furthermore, this assay endpoint can be referred to as a secondary readout, because this assay has produced multiple assay endpoints where this one serves a viability function. To generalize the intended target to other relatable targets, this assay endpoint is annotated to the cell cycle intended target family, where the subfamily is proliferation.
The levels of cell surface (or secreted, indicated by the prefix "s") biomarker endpoints were measured by ELISA. Overt cytotoxicity to cells in confluent adherent cultures (all systems other than the BT system) was assessed by measuring total protein levels using sulforhodamine B (SRB) staining in parallel cultures at the time of biomarker measurements, indicated as SRB endpoints. For proliferation assays for adherent cell types, individual cell types are cultured at sub-confluence and relative cell numbers quantified by SRB staining at time points optimized for each system (48 h: 3C and CASM3C systems; 72 h: BT and HDF3CGF systems; 96 h: SAg system). SRB was performed by staining cells with 0.1% SRB after fixation with 10% TCA and reading wells at 560 nm.Viability and proliferation of PBMC (T cells) was quantified by Alamar Blue reduction for the SAg and BT systems. For PBMC viability (referred to as PBMC Cytotoxicity within the assay endpoint names), cells were plated (75,000/well in a 96-well plate) and then chemical samples added for 1 h before addition of activators, SEB and TSST-1 (20 ng/mL final concentration each). Cells were incubated for 90 h. Then, Alamar Blue (20 uL/well) (Invitrogen, Cat DAL1100) was added for 6 h, and the plates were read with a fluorescence microplate reader at 546/580 nm (excitation/emission). For PBMC proliferation, cells were plated and activated as above but incubated for only 16 h prior to addition of Alamar Blue. Plates were read after 6 h.

| Structure (SMILES) | AC50 | outcome |
| --- | --- | --- |
| CCCCC(CC)COC(=O)c1ccccc1C(=O)OCC(CC)CCCC (stereo not given) | 12.7 µM (active) |  |
| CC(C)(C)c1ccc(CSc2cnn(C(C)(C)C)c(=O)c2Cl)cc1 | 9.12 µM (active) |  |
| COC(=O)C(C)Oc1ccc(Oc2ccc(Cl)cc2Cl)cc1 (stereo not given) |  | inactive |
| CO/C=C(/C(=O)OC)c1ccccc1Oc1cc(Oc2ccccc2C#N)ncn1 | 21.1 µM (active) and 13.6 µM (active) | inactive |
| CNC(=O)ON=CC(C)(C)SC |  | inactive |
| COC(=O)c1ccccc1C(=O)OC |  | inactive |
| O=C(O)c1nc(Cl)ccc1Cl |  | inactive |
| COc1cnc(OC)n2nc(NS(=O)(=O)c3c(OCC(F)F)cccc3C(F)(F)F)nc12 |  | inactive |
| CS/C(C)=N/OC(=O)N(C)SN(C)C(=O)O/N=C(\C)SC | 5.82 µM (active) |  |
| CON(C)C(=O)Nc1ccc(Cl)c(Cl)c1 |  | inactive |
| CCOP(=S)(OCC)SCn1c(=O)oc2cc(Cl)ccc21 | 29.2 µM (active) |  |
| CCc1nn(C)c(C(=O)NCc2ccc(C(C)(C)C)cc2)c1Cl | 15.6 µM (active) |  |
| N#Cc1cc(Br)c(O)c(Br)c1 | 15.8 µM (active) |  |
| CC1=C(C(=O)Nc2ccccc2)SCCO1 |  | inactive |
| C=CCC1=C(C)C(OC(=O)C2C(C=C(C)C)C2(C)C)CC1=O (stereo not given) | 33.4 µM (active) and 32.5 µM (active) and 31.5 µM (active) |  |
| CCON=C(CC)C1=C(O)CC(c2c(C)cc(C)cc2C)CC1=O (stereo not given) |  | inactive |
| CCOc1cc(Oc2ccc(C(F)(F)F)cc2Cl)ccc1[N+](=O)[O-] | 13.4 µM (active) |  |
| CCCCNC(=O)n1c(NC(=O)OC)nc2ccccc21 | 11.2 µM (active) |  |
| O=C(O)COc1nc(Cl)c(Cl)cc1Cl |  | inactive |

| Structure (SMILES) | AC50 | outcome |
| --- | --- | --- |
| CCCCOC(=O)c1ccccc1C(=O)OCCCC | 22.9 µM (active) | inactive |
| Oc1ccccc1-c1ccccc1 |  | inactive |
| N#Cc1nn(-c2c(Cl)cc(C(F)(F)F)cc2Cl)c(N)c1S(=O)C(F)(F)F (stereo not given) | 32.4 µM (active) |  |
| Cc1cc(Cl)ccc1OCC(=O)O |  | inactive |
| COC(=O)C=C(C)OP(=O)(OC)OC |  | inactive |
| CCCC1COC(Cn2cncn2)(c2ccc(Cl)cc2Cl)O1 (stereo not given) |  | inactive |
| Cc1ccc(-c2c(Cl)nc(C#N)n2S(=O)(=O)N(C)C)cc1 | 28.6 µM (active) |  |
| COc1nc(C)nc(NC(=O)NS(=O)(=O)c2ccccc2CCC(F)(F)F)n1 |  | inactive |
| CCNc1nc(Cl)nc(NC(C)C)n1 |  | inactive |
| Cc1c(F)c(F)c(COC(=O)C2C(/C=C(\Cl)C(F)(F)F)C2(C)C)c(F)c1F (stereo not given) | 20 µM (active) |  |
| COc1nc(C)nc(NC(=O)NS(=O)(=O)c2ccccc2Cl)n1 |  | inactive |
| CNC(=S)S | 20 µM (active) |  |
| CC1COC(Cn2cncn2)(c2ccc(Oc3ccc(Cl)cc3)cc2Cl)O1 (stereo not given) | 24.6 µM (active) |  |
| CCOC(=O)CC(SP(=S)(OC)OC)C(=O)OCC (stereo not given) |  | inactive |
| COc1ccc(C(c2ccc(OC)cc2)C(Cl)(Cl)Cl)cc1 | 14.3 µM (active) |  |
| COP(=S)(OC)Oc1nc(Cl)c(Cl)cc1Cl | 31.9 µM (active) |  |
| CC(C)C1(C)N=C(c2nc3ccccc3cc2C(=O)O)NC1=O (stereo not given) |  | inactive |
| O=C(Nc1ccccc1)Nc1ccnc(Cl)c1 |  | inactive |
| CCCCNC(=O)OCC#CI | 6.12 µM (active) and 7.64 µM (active) |  |
